Where “and” joins values, the source holds several entries; their conditions need not be identical. Equal entries are not always repeated. Inconclusive results are not listed. Entries that show only a call come without a potency. A structure can be active in one record and inactive in another. Calls of active or inactive are those of the source. The call rests on the fitted dose curve; in most records, active means well fitted cell-killing curve with a large enough effect in the repeat runs; inconclusive means weak or mixed curves; inactive means flat fitted curve, though single readings scatter.
Assay: qHTS RealTime-Glo MT Cell Viability Assay in HepG2 cells - 24 hour (AID 1224867); further: nearly all actives have a fitted effect of over 50% in size
Conditions: RealTime-Glo luminescence; series mostly up to 76.8 µM
Text: U.S. Tox21 Program National Center for Advancing Translational Sciences [NCATS] NIH Chemical Genomics Center [NCGC] U.S. Environmental Protection Agency [EPA] National Institutes of Environmental Health Sciences [NIEHS] National Toxicology Program [NTP] U.S. Food and Drug Administration [FDA] Tox21 Assay Overview: Measure of cell viability is critical in the cell-base assay. Analysis of cell viability is necessary for the characterization of cell responses to cytotoxic drugs and environmental stress. A RealTime-Glo MT Cell Viability Assay to monitor cell viability in real time of continues cell culture during 40 hours of compound treatment was used to screen Tox21 10K library compounds in HepG2 cells. The RealTime-Glo MT Cell Viability Assay is a nonlytic, homogeneous, bioluminescent method to measure cell viability in real time using a simple, plate-based method. The assay involves adding NanoLuc luciferase and a cell-permeant prosubstrate to cells in culture. Viable cells reduce the proprietary prosubstrate to generate a substrate for NanoLuc luciferase. This substrate diffuses from cells into the surrounding culture medium, where it is rapidly used by the NanoLuc Enzyme to produce a luminescent signal. The signal correlates with the number of viable cells, making the assay well suited for cytotoxicity studies.
Tox21 Assay Protocol Summary: The mixture of HepG2 cell suspension and reagents were dispensed at 600cells/6 ul/well in 1536-well tissue culture treated black solid bottom plates using a Multidrop dispenser. After the assay plates were incubated at a 37 C/5% CO2 incubator for 5 hours, 23 nL of compounds dissolved in DMSO, positive and negative controls was transferred to the assay plate by a pintool work station. The plates were incubated at 37 C for 40 hours. The luminescence intensity were measured at 0h, 8h, 16h, 24h, 32h and 40h time points using ViewLux plate reader during compound treatment.
Potency means the concentration at half of the fitted maximal effect.

Structure (SMILES)	Potency
Oc1ccc(Cl)cc1Cc1ccccc1	inactive and 49.6 µM (active)
Brc1ccc(Br)cc1	inactive
CC(C)(c1ccc(OCC2CO2)cc1)c1ccc(OCC2CO2)cc1 (stereo not given)	inactive
CC(C)(c1ccccc1)c1ccc(O)cc1	inactive
CCCCCCCCCCCCCl	inactive
NN=C(N)N	inactive
ClC(Cl)(Cl)c1ccccc1	inactive
Nc1ccc([N+](=O)[O-])cc1N	inactive
N#CCCCCC#N	inactive
CNC(=O)CSP(=S)(OC)OC	inactive
[Cl-].[Cl-].[Cl-].[Fe+3]	inactive
N#Cc1nn(-c2c(Cl)cc(C(F)(F)F)cc2Cl)c(N)c1S(=O)C(F)(F)F (stereo not given)	inactive
COP(=S)(OC)Oc1ccc(Sc2ccc(OP(=S)(OC)OC)cc2)cc1	inactive
CC(O)CN(CC(C)O)CC(C)O (stereo not given)	inactive
CCN(CC)C(=O)C(C)Oc1cccc2ccccc12 (stereo not given)	inactive
O=C(O)c1nn(Cc2ccc(Cl)cc2Cl)c2ccccc12	inactive
CCNc1nc(Cl)nc(NC(C)(C)C#N)n1	inactive
NC(=O)CN1CCCC1=O	inactive
COc1ccc(O)c(C(C)(C)C)c1	inactive
O=C1CCCO1	inactive

Structure (SMILES)	Potency
CS(=O)(=O)NC(=O)c1cc(Oc2ccc(C(F)(F)F)cc2Cl)ccc1[N+](=O)[O-]	inactive
CC(C)(O)C(=O)Nc1ccc([N+](=O)[O-])c(C(F)(F)F)c1	inactive
Cc1ccc([N+](=O)[O-])cc1	inactive
O=NN1CCOCC1	inactive
ClC(Cl)=C(Cl)C(Cl)=C(Cl)Cl	inactive
OCCOCCO	inactive
Oc1ccc(Cl)cc1Cl	inactive
CCCCOCC1CO1 (stereo not given)	inactive
C[N+](C)(C)CC(=O)O	inactive
COc1ccc(C=O)cc1OC	inactive
C[N+](C)(C)C	inactive
C[N+](C)(C)CC(=O)[O-]	inactive
COc1ccc(CO)cc1	inactive
Clc1ccccc1-c1nnc(-c2ccccc2Cl)nn1	inactive
CC(C)=CC1C(C(=O)OCN2C(=O)C3=C(CCCC3)C2=O)C1(C)C (stereo not given)	inactive
Clc1ccc(C(Cl)(Cl)Cl)cc1	inactive
CCC[CH2][Sn]([Cl])([Cl])[CH2]CCC	313 nM (active) and 219 nM (active)
CCC[CH2][Sn]([Cl])([CH2]CCC)[CH2]CCC	1.55 µM (active) and 549 nM (active)
CCCCCCCCCc1ccc(O)cc1	inactive
COP(=O)(NC(C)=O)SC (stereo not given)	inactive

Source: PubChem BioAssay (Tox21)
